Unmarked numbers belong to inactive results.
Tested on: Plasmodium falciparum NF54/iGP1_RE9H ulg8 stage V gametocytes
Test: gametocyte viability (luciferase signal relative to DMSO control) (% of DMSO control); higher = less gametocytocidal activity, active = 50 or less
Conditions: exposure time: 72 h
Outline: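 Stage V gametocytes of the NF54/iGP1_RE9Hulg8 line (day 12; ~2.5% gametocytemia, 3% hematocrit), in medium containing 0.5% Albumax II, were dispensed into 96-well plates with compounds spotted in nanolitre volumes from 10 mM DMSO stocks, for final concentrations of 10 µM or 1 µM in a single well each. After 72 h at 37 °C, 90 µl from each well was combined with 10 µl D-luciferin (30 mg/ml), and luminescence was measured on an IVIS Lumina II. Viability was expressed against the mean of the DMSO vehicle wells on the same plate.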

| Compound | gametocyte viability (concentration: 1 µM) | gametocyte viability (concentration: 10 µM) |
| --- | --- | --- |
| O=C1Nc2ccc(I)cc2/C1=C/c1cc(Br)c(O)c(Br)c1 | 92.1 | 90.5 |
| Cc1cc(C(C)Nc2ccccc2)c2nc(N3CCOCC3)cc(=O)n2c1 (stereo not given) | 90.1 | 89 |
| COc1ccc2c3n(c(=NC(=O)c4cccnc4)nc2c1OC)CCN3 | 94.4 | 101 |
| CC(C)(C)c1cnc(CSc2cnc(NC(=O)C3CCNCC3)s2)o1 | 104 | 101 |
| Cc1ccc(S(=O)(=O)Nc2nc3ccccc3nc2Nc2ccc3nsnc3c2)cc1 | 87.4 | 103 |
| CN(C)C/C=C/C(=O)Nc1cc2c(Nc3ccc(F)c(Cl)c3)ncnc2cc1O[C@H]1CCOC1 [Afatinib (BIBW2992)] | 92 | 93.5 |
| Cc1cn(-c2cc(NC(=O)c3ccc(C)c(Nc4nccc(-c5cccnc5)n4)c3)cc(C(F)(F)F)c2)cn1 [Nilotinib (AMN-107)] | 111 | 107 |
| Cc1[nH]c(/C=C2\C(=O)Nc3ccc(S(=O)(=O)N(C)c4cccc(Cl)c4)cc32)c(C)c1C(=O)N1CCN(C)CC1 | 107 | 92.8 |
| O=S(=O)(c1cccc2c(I)cccc12)N1CCCNCC1 | 102 | 94.1 |
| C=CC(=O)Nc1cc2c(Nc3ccc(F)c(Cl)c3)ncnc2cc1OCCCN1CCOCC1 [CI-1033 (Canertinib)] | 97.8 | 100 |
| CO[C@@H]1[C@H](N(C)C(=O)c2ccccc2)C[C@H]2O[C@]1(C)n1c3ccccc3c3c4c(c5c6ccccc6n2c5c31)C(=O)NC4 | 91.1 | 95.9 |
| Cc1cc(=O)c2c(O)c3c(O)cc(O)c4c5c(O)cc(O)c6c(O)c7c(=O)cc(C)c8c1c2c(c34)c(c65)c78 [Hypericin] | 103 | 100 |
| Nc1ncnc2c1c(-c1cccc(OCc3ccccc3)c1)cn2C1CC(CN2CCCC2)C1 (stereo not given) | 94.4 | 84 |
| Cn1cc(-c2ccc3nnc(Sc4ccc5ncccc5c4)n3n2)cn1 | 99.7 | 88.7 |
| COc1cc2nccc(Oc3ccc(NC(=O)Nc4ccc(F)cc4F)c(F)c3)c2cc1OC | 94.9 | 85 |
| FC(F)(F)c1ccc(/C=C/c2nc(COc3ccc(CCCCn4ccnn4)cc3)co2)cc1 [Mubritinib (TAK 165)] | 95.1 | 104 |
| Cc1ccc(F)c(NC(=O)Nc2ccc(-c3cccc4[nH]nc(N)c34)cc2)c1 [Linifanib (ABT-869)] | 90.6 | 89.4 |
| CCN(CC)CCNC(=O)c1c(C)[nH]c(/C=C2\C(=O)Nc3ccc(F)cc32)c1C [Sunitinib Malate (Sutent)] | 102 | 80.7 |
| Cc1ccc(-n2nc(C(C)(C)C)cc2NC(=O)Nc2ccc(OCCN3CCOCC3)c3ccccc23)cc1 [BIRB 796 (Doramapimod)] | 96 | 98.8 |
| O=C(NC1CCNCC1)c1n[nH]cc1NC(=O)c1c(Cl)cccc1Cl | 99.2 | 69.7 |
